Out of some 110,000 compounds screened, about 230 (0.21%) showed an effect of 50% or more. For the sample, strong results were picked, then their nearest neighbours and some compounds at random.
biological target: DPAP1 (Plasmodium falciparum, UniProt Q8IIJ9); test: primary screen, percent inhibition; read by cleavage of a fluorogenic dipeptide substrate; higher = more effect of the substance; set-up: species or system P. falciparum D10 trophozoite lysates; single well
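Also: 30 min substrate incubation versus DMSO and 10 µM JCP410 controls.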

DPAP1, sequence (Q8IIJ9 whole entry, looked up): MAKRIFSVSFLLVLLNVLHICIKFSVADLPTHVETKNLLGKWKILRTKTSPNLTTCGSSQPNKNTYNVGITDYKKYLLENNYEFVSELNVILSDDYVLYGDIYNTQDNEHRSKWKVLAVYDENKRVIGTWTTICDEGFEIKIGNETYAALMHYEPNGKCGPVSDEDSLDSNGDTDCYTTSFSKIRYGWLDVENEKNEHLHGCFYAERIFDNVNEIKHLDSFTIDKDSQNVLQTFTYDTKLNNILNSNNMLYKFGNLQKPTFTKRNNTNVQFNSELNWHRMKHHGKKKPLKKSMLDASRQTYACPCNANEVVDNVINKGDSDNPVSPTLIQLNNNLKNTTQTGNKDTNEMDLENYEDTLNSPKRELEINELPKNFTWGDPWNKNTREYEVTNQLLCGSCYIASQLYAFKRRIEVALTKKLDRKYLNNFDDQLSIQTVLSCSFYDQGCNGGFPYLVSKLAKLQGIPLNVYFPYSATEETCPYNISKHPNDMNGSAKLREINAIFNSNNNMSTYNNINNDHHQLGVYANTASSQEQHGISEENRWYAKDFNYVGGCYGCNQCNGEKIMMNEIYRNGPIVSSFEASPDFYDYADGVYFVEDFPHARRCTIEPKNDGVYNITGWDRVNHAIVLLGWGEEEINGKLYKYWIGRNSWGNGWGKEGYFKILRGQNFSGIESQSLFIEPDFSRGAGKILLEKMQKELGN

SMILES	% Inhibition @ 10 uM
O=C1/C(=C/c2ccc3nccnc3c2)CCC1C1CCCC1 (stereo not drawn)	66.2%
O=C(NCc1ccccc1Br)C1CCCN(c2nnc(N3CCCC3=O)s2)C1 (stereo not drawn)	-4.68%
Cc1cccc(NC(=O)CSc2nc(-c3cccs3)cc(C(F)(F)F)c2C#N)n1	18.3%
CCOc1ccc(OCC)c(C2C(C#N)=C(N)SC(N)=C2C#N)c1	23.2%
O=C(c1cnn2c(C(F)F)cc(-c3ccccc3)nc12)N1CCN(c2ccccn2)CC1	5.65%
NC(=O)c1ccc(-n2nnnc2SCc2ccc(C(=O)O)cc2)cc1	3.05%
COc1cccc2cc(-c3cn(-c4cccc(C)c4)c(S)n3)c(=O)oc12	20.1%
CCc1nccn1C(=O)c1cnn2c(C(F)F)cc(-c3ccccc3)nc12	75.7%
O=C(NCCc1ccccc1)C1CCCN(S(=O)(=O)c2cccc3cccnc23)C1 (stereo not drawn)	-4.69%
CS(=O)(=O)c1sc2nc(-c3cccs3)cc(-c3ccccc3)c2c1N	64.2%
OC1(c2ccc(Cl)cc2)CCN(Cc2ccc(F)c(F)c2)CC1	-7.42%
CCSc1cc(C)nc2ncnn12	7.56%
Cc1nsc2ccc(Cl)cc12	55%
COc1ccc(C2CC(=O)N3CN(CCC(C)C)CSC3=C2C#N)cc1OC (stereo not drawn)	46.8%
COc1ccc(CC(=O)Nc2sc3c(c2C(N)=O)CCCC3)cc1	2.13%
COc1ccc(C2=CC(c3ccc(F)c(Br)c3)n3nnnc3N2)cc1 (stereo not drawn)	1.73%
Cc1nc(NC(=O)c2cc(Cl)ccc2Cl)ccc1Br	0.755%
COc1ccccc1NC(=O)c1cc(OC)c(OC)c(OC)c1	-5.67%
C=C(C)COc1ccc2cc(-c3nc4ccccc4s3)c(=O)oc2c1	6.22%
COc1ccc(C2CC(=O)N3CN(CCCc4ccccc4)CSC3=C2C#N)cc1OC (stereo not drawn)	30.5%
CN1CCN(C(=O)c2ccc(Cn3c(SCc4ccccc4F)nc4ccncc43)cc2)CC1	-1.92%
CC(=O)NCCSc1nc(-c2cccs2)cc(-c2ccc(F)cc2)c1C#N	5.65%
CSC1=C(C#N)C2(CCCCC2)C(C#N)C(=O)N1 (stereo not drawn)	-0.736%
O=C(NC1CCCC1)c1ccc(Cl)c([N+](=O)[O-])c1	-4.91%
OCC(O)Cn1c2ccccc2c2ccccc21 (stereo not drawn)	1.44%
CCOc1ccc(C(=O)CCN(C)C)cc1	-1.25%
CCOc1ccc(N2CC(C(=O)Nc3ccc(Br)cc3C)CC2=O)cc1 (stereo not drawn)	4.05%

SMILES	% Inhibition @ 10 uM
COc1ccc(C2=N/C(=C\C=C\c3ccccc3)C(=O)O2)cc1	7.01%
Cc1cc(C)c2nc(N3CCCC(C(=O)N4CCCCCC4)C3)sc2c1 (stereo not drawn)	1.8%
COc1ccc(Br)cc1C1CC(=O)N2CN(C3CCCCC3)CSC2=C1C#N (stereo not drawn)	60.2%
Cc1csc(NC(=O)C(CCS(C)(=O)=O)N2Cc3ccccc3C2=O)n1 (stereo not drawn)	0.0322%
COc1cc(CN2CCN(c3ccccc3C)CC2)cc(OC)c1	1.9%
N#CCCN1CCN(C2=NC(=O)/C(=C\c3ccc(-c4ccc(Cl)cc4)o3)S2)CC1	-2.8%
CCOc1cc(C2CC(=O)N3CN(Cc4ccccc4)CSC3=C2C#N)ccc1O (stereo not drawn)	19.8%
C1=C(c2ccc3c(c2)c2c4n3CCN(Cc3ccccc3)C4CCC2)C2CCN1CC2 (stereo not drawn)	70.5%
CC(=O)ON1C(=O)C2C3c4ccccc4C(c4ccccc43)C2C1=O (stereo not drawn)	38.9%
COc1ccc(S(=O)(=O)N2CCSC2c2ccccc2Cl)cc1 (stereo not drawn)	68.6%
CCOC(=O)C1=CN(C)C=C(C(=O)OCC)C1c1ccc(C(C)C)cc1	-1.48%
COc1ccc2nc3sc(C(=O)N4CCOCC4)cc3cc2c1	89.7%
COc1cc(/C=C2\N=C(c3cc(OC)c(OC)c(OC)c3)OC2=O)cc(OC)c1OC	0.607%
Cc1ccc(-c2nn3c(CC#N)nnc3c3ccccc23)cc1	6.38%
N#Cc1ccc(-c2cccnc2)nc1SCC(=O)O	-2.45%
Cc1nc(C(=O)N[C@@H](CC(C)C)C(=O)NCC#N)nn1-c1ccc(Cl)cc1Cl	5.76%
CC1CCN(S(=O)(=O)c2ccc(NC(=O)C(C)(C)C)cc2)CC1	-6.17%
Cc1cc2c(c(S)n1)C(=O)O/C2=C\c1c[nH]nc1-c1ccc(F)cc1	26%
COc1cc(CN2CCc3c([nH]c4ccccc34)C2)cc2c1OCO2	-5.11%
O=C(NCc1ccc(F)cc1)c1noc2c1COc1ccccc1-2	69.7%
CC(NC(=O)c1cccs1)c1cc2c(cc1Cl)OCCCO2 (stereo not drawn)	-1.28%
CC(=O)c1sc2nc(-c3cccs3)cc(-c3cccs3)c2c1N	7.74%
CCCNC(=O)Cn1nc(C)n2c(cc3cc(OC)ccc32)c1=O	4.84%
CN(C)CC1CSCCC1(O)c1cccc(Cl)c1 (stereo not drawn)	-4.54%
CCOc1cc(-c2cc(-c3ccc(N)cc3)nc(N)c2C#N)ccc1O	3.26%
CC(C)Oc1ccccc1/C=C1\SC(=N)N(c2nccs2)C1=O	50.1%
Cc1nn(C)cc1CN(C)C(=O)c1cc2nc(-c3ccccc3)cc(C(F)(F)F)n2n1	4.59%

Source: paper PMC6919601, “Identification of Plasmodium dipeptidyl aminopeptidase allosteric inhibitors by high throughput screening” (PLoS ONE, 2019)
